From PubChem BioAssay come the findings set out here.

Fibroblast growth factor 2 (Homo sapiens), sequence (P09038 whole entry, looked up): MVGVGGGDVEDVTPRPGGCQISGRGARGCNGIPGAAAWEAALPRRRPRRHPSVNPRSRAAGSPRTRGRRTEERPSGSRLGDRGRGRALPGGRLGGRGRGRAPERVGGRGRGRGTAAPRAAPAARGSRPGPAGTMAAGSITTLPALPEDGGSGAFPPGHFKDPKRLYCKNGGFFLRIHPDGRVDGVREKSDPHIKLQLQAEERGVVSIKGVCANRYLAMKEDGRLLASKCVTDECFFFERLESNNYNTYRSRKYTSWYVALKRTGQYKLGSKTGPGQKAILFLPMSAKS

This assay concerns the target Fibroblast growth factor 2 (Homo sapiens) (UniProt P09038). Kind of assay: FGF2 binders on small-molecule microarrays, primary screen, biochemical, small-molecule microarray, 635/667 nm fluorescence (AID 1133). The note with it: small-molecule microarray binding, FGF2, fluorescence 635/667; higher = more signal.
On to `C[N+](C)(C)CCCCNC(=O)[C@H]1C[C@H]2C(=O)N3CCC[C@H]3C(=O)N2[C@H]1c1ccc(O)cc1`, for which the composite z-score amounted to 1.81. To `O=S(=O)(NCCCO)c1ccc(Br)cc1` belongs 0.663; to `Cc1ccc(S(=O)(=O)N2CC(C(=O)O)=CCC2c2ccccc2)cc1` (stereo unspecified), -1.14; to `C=CCOC(=O)[C@H]1[C@@H]2C(=O)O[C@@H](c3ccccc3)[C@@H](c3ccccc3)N2[C@@H](c2ccc(OCCOC(=O)[C@@H]3C[C@@H]4C(=O)NCC(=O)N4[C@@H]3c3ccc(O)cc3)cc2)[C@]12C(=O)Nc1ccc(I)cc12`, 1.65. To `CC(=O)NCCCC[C@@H]1NC(=O)[C@@H]2C[C@H](C(=O)NCCCCCC[N+](C)(C)C)[C@H](c3cccc(OCCO)c3)N2C1=O` belongs 1.69. The result for `C/C=C/[C@H](CCn1cc([C@H](O)c2ccccc2)nn1)[Si](C)(C)c1ccc(OC)cc1` reads -0.997; that for `CCCNC(=O)[C@@]1(C)c2ccccc2C(=O)N(Cc2cc(C(F)(F)F)cc(C(F)(F)F)c2)[C@H]1c1ccc(CO)cc1`, 0.68.

The compound `C=C(CCCC)/C(=C/C[C@H](OC(C)=O)c1ccc(CO)o1)c1cc(C(=O)OC)ccc1OC` displayed a composite z-score of 0.708. To `C=CCCN(CC#C[C@H]1Oc2ccccc2S(=O)(=O)N2CCC[C@@H]12)S(=O)(=O)c1ccc(C)cc1` belongs 1.22; to `CN1C(=O)C2C=CC(C(O)C(c3ccccc3)c3ccccc3)N(Nc3ccccc3)C2C1=O` (stereo unspecified), 0.0635; to `O=C1OCCC/C=C\[C@H]2OC34C=CCN(CCN5CCOCC5)C(=O)[C@H]3N(CCO)C(=O)[C@@H]4C12` (stereo partly specified), -0.322.

With `COCCOC(=O)N1C(=O)[C@@]2(c3cc(C#CC4(O)CCCCCC4)ccc31)[C@H](c1ccc(O)cc1)N1[C@H](c3ccccc3)[C@H](c3ccccc3)OC(=O)[C@H]1[C@@H]2C(=O)N1CCc2cc(OC)c(OC)cc2C1`, the composite z-score was -0.505. To `COCCn1c(C(=O)N2CCCC2)cc2c1C[C@H]1CN(C(=O)c3ccccc3)[C@@](Cc3ccc(OC)cc3)(C(=O)OC)[C@@H]21` belongs -0.552. The result for `Cc1cc(C)c(C(O)C2C=CC3C(=O)NC(=O)C3N2Nc2ccccn2)c(C)c1` (stereo unspecified) reads -0.719; that for `CC(c1ccccc1)C(O)C1C=CC2C(=O)N(Cc3ccccc3)C(=O)C2N1n1cnnc1` (stereo unspecified), 0.408. To `O=C(NCC(O)CO)[C@@]1(Cc2ccccc2)N=C(c2ccc(OCCCO)cc2)O[C@H]1c1ccccc1` (stereo partly specified) belongs 0.331. As to `CC(c1ccccc1)C(O)C1C=CC2C(=O)N(c3ccccc3)C(=O)C2N1Nc1ccccc1F` (stereo unspecified), the composite z-score is -0.645.

With `C=CC[C@@]1(C(=O)NCc2ccccc2)N=C(c2ccc(OCCCO)cc2)O[C@@H]1c1ccccc1CN=[N+]=[N-]`, the composite z-score is -0.204. The result for `C=CCN1C(=O)[C@]2(Cc3ccccc31)N=C(c1ccc(OCCCO)cc1)O[C@@H]2c1ccccc1` reads 1.65; that for `CCCCC(=O)N(Cc1ccccc1F)[C@@H]1CC(C(=O)NCCO)=C[C@H](Oc2c(I)cc(CO)cc2OC)[C@H]1O`, 2.04. In turn, `Cc1c(NC(=O)/C(C#N)=C/C=C/c2ccccc2)c(=O)n(-c2ccccc2)n1C` displayed a composite z-score of 0.366. To `CC(C)(C)OC(=O)CC[C@]1(C(=O)NCC(O)CO)N=C(c2ccc(OCCCO)cc2)O[C@H]1c1ccccc1CN=[N+]=[N-]` (stereo partly specified) belongs 0.703; to `CCCC[C@@H]1C[C@H]1[C@@H](NC(=O)c1ccco1)c1ccccc1`, -2.17. In turn, `NC(=O)NCC#Cc1ccc2c(c1)[C@]1(C(=O)N2)[C@H](c2ccccc2OCCO)N2[C@H](c3ccccc3)[C@H](c3ccccc3)OC(=O)[C@H]2[C@@H]1C(=O)N1CCCCCCC1` came in with a composite z-score of 0.927. To `C=C(COC)C(=O)CC[C@H](OC(=O)c1cccnc1)c1ccccc1OCCO` belongs 1.56. To `C=C(C(=O)CC[C@@H](OC(=O)c1cccnc1)c1ccc(CO)o1)C(C)C` belongs 1.1; to `O=C1O[C@H](c2ccccc2)[C@H](c2ccccc2)N2[C@H]1[C@@H](C(=O)Nc1nc3ccccc3s1)[C@]1(C(=O)Nc3ccc(C#CC4=CCCCC4)cc31)[C@H]2c1ccc(OCCO)cc1`, 0.579; to `COCCOC(=O)N1C(=O)[C@@]2(c3cc(C#Cc4ccc(OC)cc4)ccc31)[C@H](C(N)=O)[C@H]1C(=O)O[C@H](c3ccccc3)[C@H](c3ccccc3)N1[C@@H]2c1ccc(O)cc1`, -2.13. For the compound `CN1C(=O)C2C(C1=O)C1C=C(c3ccc(CO)cc3)C2C(C2CC2)N1Cc1sc2ccccc2c1Cl` (stereo unspecified), the composite z-score was 1.06. The result for `CC1CC/C=C\[C@H]2OC34C=CCN(Cn5nnc6ccccc65)C(=O)[C@H]3N(CCCO)C(=O)[C@@H]4C2C(=O)O1` (stereo partly specified) reads -1.03. The result for `O=P(NCC1(CC2(c3ccccc3)CO2)CC1)(c1ccccc1)c1ccccc1` (stereo unspecified) reads -1.36; that for `CCOC(=O)C1=CC[C@@H](c2ccccc2)N(S(=O)(=O)c2ccc(C)cc2)[C@H]1c1ccc(C#N)cc1`, -0.732; that for `COc1cc(NN2C(C(O)c3ccccc3)C=CC3C(=O)N(c4ccccc4)C(=O)C32)cc(OC)c1OC` (stereo unspecified), 0.444. The result for `Cn1c2c(c3ccccc31)C(=O)C1NC2C=CC1(C)C(=O)OCc1ccccc1` (stereo unspecified) reads -2.05.

`Cc1ccc(S[C@]2(C(=O)NCCN3CCOCC3)CC(=O)N(C3CCCCC3)[C@@H]2c2ccc(CO)cc2)cc1`: the composite z-score is -0.262. To `COCCOC(=O)N1C(=O)[C@@]2(c3cc(C#CC4=CCCCC4)ccc31)[C@H](c1ccc(OCCO)cc1)N1[C@H](c3ccccc3)[C@H](c3ccccc3)OC(=O)[C@H]1[C@@H]2C(=O)Nc1nc2ccccc2s1` belongs 0.571.
